From PubChem BioAssay (NCATS)
Records with an inconclusive call do not appear. The source made the active and inactive calls. The call rests on the fitted dose curve; in most records, active means well fitted inhibition curve with a large enough effect; inconclusive means small, poorly fitted or top-dose-only effect; inactive means flat fitted curve, though single readings scatter.

Assays:
Assay in all cases: qHTS profiling for inhibitors of Plasmodium falciparum proliferation (AID 504749); further: nearly all actives have a fitted effect of over 60% in size
Conditions in all cases: P. falciparum in erythrocytes, SYBR Green DNA, 72 h; series mostly up to 12.8 µM
CP265 = system: CP265
How it was run: (§1)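 Fluorescence of SYBR Green-bound parasite DNA, read at 485/535 nm, served as the growth measure. Infected erythrocytes were cultured with compound 72 h; artemisinin (0.29 uM) and DMSO wells defined the normalization range.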

CP266 = system: CP266
How it was run: as §1

CP268 = system: CP268
How it was run: as §1

CP269 = system: CP269
How it was run: as §1

CP286 = system: CP286
How it was run: as §1

CP291 = system: CP291
How it was run: as §1

CP297 = system: CP297
How it was run: as §1

CP305 = system: CP305
How it was run: as §1

CP315 = system: CP315
How it was run: as §1

CP325 = system: CP325
How it was run: as §1

CP329 = system: CP329
How it was run: as §1

CP335 = system: CP335
How it was run: as §1

DFO2036 = system: DFO2036
How it was run: as §1

DIV14 = system: DIV14
How it was run: as §1

DIV17 = system: DIV17
How it was run: as §1

DIV30 = system: DIV30
How it was run: as §1

Dd2 = system: Dd2
How it was run: as §1

ECU = system: ECU
How it was run: as §1

FAB9 = system: FAB9
How it was run: as §1

GB4 = system: GB4
How it was run: as §1

HB3 = system: HB3
How it was run: as §1

ICS = system: ICS
How it was run: as §1

JCK = system: JCK
How it was run: as §1

N140 = system: N140
How it was run: as §1

P93_24 = system: P93_24
How it was run: as §1

P94_40 = system: P94_40
How it was run: as §1

PAD = system: PAD
How it was run: as §1

PC15 = system: PC15
How it was run: as §1

PC26 = system: PC26
How it was run: as §1

PC49 = system: PC49
How it was run: as §1

SC27B = system: SC27B
How it was run: as §1

TAB109 = system: TAB109
How it was run: as §1

TAB113 = system: TAB113
How it was run: as §1

TAB165 = system: TAB165
How it was run: as §1

W2 = system: W2
How it was run: as §1

Measured: Potency

NC[C@@H]1O[C@@H](O[C@H]2[C@H](O)[C@H](O[C@@H]3O[C@H](CO)[C@@H](O)[C@H](N)[C@@H]3O)[C@@H](N)C[C@H]2N)[C@H](N)C[C@@H]1O
inactive: all assays above
